# Measurements taken from PubChem BioAssay (NCI).
# “And” between values parts separate entries of the source, which are not always exact repeats. Equal values may be shown once. The panel holds about 83,000 compounds, 20% with a hit somewhere; the sample as a whole holds those more often.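 Results are percent growth after 48 hours of single-concentration exposure. 100 means growth as in untreated cells, lower positive values show inhibition; negative values down to -100 show cell death.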 The source made the active and inactive calls. Rule for the calls: active = growth percent below 10; inactive = the rest.
# Legend:
# Assay in all cases: NCI-60 one-dose screen, 48 h (100 = growth as untreated, 0 = no growth, -100 = all killed)
# DU-145 prostate = test system: DU-145 prostate
# K-562 leukemia = test system: K-562 leukemia
# MALME-3M melanoma = test system: MALME-3M melanoma
# MDA-MB-231 breast = test system: MDA-MB-231 breast
# RXF 393 renal = test system: RXF 393 renal
# SF-268 CNS = test system: SF-268 CNS
# SF-295 CNS = test system: SF-295 CNS
# SF-539 CNS = test system: SF-539 CNS
# UACC-257 melanoma = test system: UACC-257 melanoma
# M14 melanoma = test system: M14 melanoma
structure (smiles),measurement,setting,value
COc1cccc2c1C(=O)c1c(O)c3c(c(O)c1C2=O)C[C@@](O)(C(=O)CO)C[C@@H]3OC1CC(N)C(O)C(C)O1 (stereo partly drawn),growth,DU-145 prostate; 2.5 µM,-33.2% (active)
same,growth,DU-145 prostate; 10 µM,13.2% (inactive)
same,growth,K-562 leukemia; 0.0025 µM,107% (inactive)
same,growth,K-562 leukemia; 1 µM,32.8% (inactive)
same,growth,K-562 leukemia; 2.5 µM,28.1% (inactive)
same,growth,MALME-3M melanoma; 0.0025 µM,79.3% (inactive)
same,growth,MALME-3M melanoma; 1 µM,-17.2% (active)
same,growth,MALME-3M melanoma; 2.5 µM,30% (inactive)
same,growth,MDA-MB-231 breast; 0.0025 µM,124% (inactive)
same,growth,MDA-MB-231 breast; 1 µM,71% (inactive)
same,growth,MDA-MB-231 breast; 2.5 µM,82.1% (inactive)
same,growth,RXF 393 renal; 0.0025 µM,107% (inactive)
same,growth,RXF 393 renal; 10 µM,-28.5% (active)
same,growth,SF-268 CNS; 0.0025 µM,97% (inactive)
same,growth,SF-268 CNS; 1 µM,41% (inactive)
same,growth,SF-268 CNS; 2.5 µM,16.7% (inactive)
same,growth,SF-295 CNS; 0.0025 µM,95.8% (inactive)
same,growth,SF-295 CNS; 1 µM,2.06% (active)
same,growth,SF-295 CNS; 2.5 µM,-1.94% (active)
same,growth,SF-539 CNS; 0.0025 µM,97.1% (inactive)
same,growth,SF-539 CNS; 1 µM,36.5% (inactive)
same,growth,SF-539 CNS; 2.5 µM,32.3% (inactive)
same,growth,UACC-257 melanoma; 0.0025 µM,90% (inactive)
same,growth,UACC-257 melanoma; 1 µM,28.3% (inactive)
same,growth,UACC-257 melanoma; 2.5 µM,42.8% (inactive)
same,growth,M14 melanoma; 0.0025 µM,90.9% (inactive)
same,growth,M14 melanoma; 1 µM,16.6% (inactive)
same,growth,M14 melanoma; 2.5 µM,50.9% (inactive)
O=c1ccn(C2CC(O)C(COC(c3ccccc3)(c3ccccc3)c3ccccc3)O2)c(=O)[nH]1 (stereo not drawn),growth,DU-145 prostate; 10 µM,107% (inactive)
same,growth,DU-145 prostate; 100 µM,55.7% (inactive)
same,growth,K-562 leukemia; 100 µM,26.5% (inactive)
same,growth,MALME-3M melanoma; 100 µM,70.7% (inactive)
same,growth,MDA-MB-231 breast; 100 µM,66.1% (inactive)
same,growth,RXF 393 renal; 10 µM,86.5% (inactive)
same,growth,RXF 393 renal; 100 µM,36.6% (inactive)
same,growth,SF-268 CNS; 100 µM,42.9% (inactive)
same,growth,SF-295 CNS; 100 µM,38.2% (inactive)
same,growth,SF-539 CNS; 100 µM,60.3% (inactive)
same,growth,UACC-257 melanoma; 100 µM,55.2% (inactive)
same,growth,M14 melanoma; 100 µM,52.5% (inactive)
COC1OCC(O)C(O)C1O (stereo not drawn),growth,DU-145 prostate; 10 µM unless noted,105% (inactive)
same,growth,K-562 leukemia; 10 µM,104% (inactive)
same,growth,MALME-3M melanoma; 10 µM,103% (inactive)
same,growth,MDA-MB-231 breast; 10 µM,110% (inactive)
same,growth,RXF 393 renal; 10 µM unless noted,106% (inactive)
same,growth,SF-268 CNS; 10 µM,98.4% (inactive)
same,growth,SF-295 CNS; 10 µM,105% (inactive)
same,growth,SF-539 CNS; 10 µM,107% (inactive)
same,growth,M14 melanoma; 10 µM,101% (inactive)
Cc1cc(O)c(C(C)C)cc1Cl,growth,DU-145 prostate; 10 µM unless noted,101% (inactive)
same,growth,K-562 leukemia; 10 µM,96.8% (inactive)
same,growth,MALME-3M melanoma; 10 µM,109% (inactive)
same,growth,MDA-MB-231 breast; 10 µM,104% (inactive)
same,growth,RXF 393 renal; 10 µM unless noted,120% (inactive)
same,growth,SF-268 CNS; 10 µM,99.3% (inactive)
same,growth,SF-295 CNS; 10 µM,100% (inactive)
same,growth,SF-539 CNS; 10 µM,105% (inactive)
same,growth,M14 melanoma; 10 µM,101% (inactive)
C[n+]1c2cc(N)ccc2cc2ccc(N)cc21,growth,MALME-3M melanoma; 10 µM,-62% (active) and -11.9% (active) and -51.7% (active)
same,growth,MDA-MB-231 breast; 10 µM,14.5% (inactive) [middle of 4 runs]
same,growth,RXF 393 renal; 10 µM unless noted,-34.2% (active) and 5.66% (active) and -8.06% (active)
same,growth,SF-539 CNS; 10 µM,10.8% (inactive) and 19.8% (inactive) and -3.57% (active)
CCN1/C(=C/C=C/C=C/c2sc3ccccc3[n+]2CC)Sc2ccccc21,growth,DU-145 prostate; 10 µM unless noted,-17.2% (active)
same,growth,K-562 leukemia; 10 µM,-46.4% (active)
same,growth,MALME-3M melanoma; 10 µM,-32.8% (active)
same,growth,MDA-MB-231 breast; 10 µM,8.54% (active)
same,growth,RXF 393 renal; 10 µM unless noted,-64.4% (active)
same,growth,SF-268 CNS; 10 µM,-75.4% (active)
same,growth,SF-295 CNS; 10 µM,-23.8% (active)
same,growth,SF-539 CNS; 10 µM,-57% (active)
same,growth,UACC-257 melanoma; 10 µM,-57.7% (active)
same,growth,M14 melanoma; 10 µM,-81.7% (active)
NC(=O)SCC(=O)NNc1ccccc1,growth,DU-145 prostate; 10 µM unless noted,99.6% (inactive)
same,growth,K-562 leukemia; 10 µM,101% (inactive)
same,growth,MDA-MB-231 breast; 10 µM,89.2% (inactive)
same,growth,RXF 393 renal; 10 µM unless noted,112% (inactive)
same,growth,SF-268 CNS; 10 µM,92.8% (inactive)
same,growth,SF-295 CNS; 10 µM,94.6% (inactive)
same,growth,SF-539 CNS; 10 µM,103% (inactive)
same,growth,UACC-257 melanoma; 10 µM,91.6% (inactive)
same,growth,M14 melanoma; 10 µM,102% (inactive)
COc1c(O)cc2oc3cc(O)c(CC=C(C)C)c(O)c3c(=O)c2c1CC=C(C)C,growth,DU-145 prostate; 10 µM unless noted,62% (inactive)
same,growth,K-562 leukemia; 10 µM,26.7% (inactive)
same,growth,MALME-3M melanoma; 10 µM,87.4% (inactive)
same,growth,MDA-MB-231 breast; 10 µM,40.2% (inactive)
same,growth,RXF 393 renal; 10 µM unless noted,83% (inactive)
same,growth,SF-268 CNS; 10 µM,57.9% (inactive)
same,growth,SF-295 CNS; 10 µM,56.2% (inactive)
same,growth,SF-539 CNS; 10 µM,89% (inactive)
same,growth,M14 melanoma; 10 µM,54.4% (inactive)
CCO/C=C1\SC(=S)N(c2cccc(O)c2)C1=O,growth,DU-145 prostate; 10 µM unless noted,109% (inactive)
same,growth,K-562 leukemia; 10 µM,89.9% (inactive)
same,growth,MALME-3M melanoma; 10 µM,88.2% (inactive)
same,growth,MDA-MB-231 breast; 10 µM,102% (inactive)
same,growth,RXF 393 renal; 10 µM unless noted,102% (inactive)
same,growth,SF-268 CNS; 10 µM,103% (inactive)
same,growth,SF-295 CNS; 10 µM,99.5% (inactive)
same,growth,SF-539 CNS; 10 µM,102% (inactive)
same,growth,M14 melanoma; 10 µM,105% (inactive)
OC(CN1CCCC2CCCCC21)c1cc2ccccc2c2ccccc12 (stereo not drawn),growth,DU-145 prostate; 10 µM unless noted,40.3% (inactive)
same,growth,K-562 leukemia; 10 µM,-14.4% (active)
same,growth,MALME-3M melanoma; 10 µM,17.7% (inactive)
same,growth,MDA-MB-231 breast; 10 µM,-11.2% (active)
same,growth,SF-268 CNS; 10 µM,45.7% (inactive)
same,growth,SF-295 CNS; 10 µM,-3.44% (active)
same,growth,SF-539 CNS; 10 µM,27.8% (inactive)
same,growth,UACC-257 melanoma; 10 µM,22.7% (inactive)
same,growth,M14 melanoma; 10 µM,-69.8% (active)
